{"source": "PubChem BioAssay AID1508600", "about": "(Functional Genomics Laboratory (NCATS/FGL), 2020)", "note": "Screen size: about 53,000 sequences; about 3,700 (7%) were called active. Shown is part of a subset that was picked to be rich in actives. A number with no mark means an inactive call.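 Rule for the calls: active = gene knockdowns whose robust z-score for IL-1 alpha signal is at least 2 or at most -2, so actives lie on both sides; inactive = the rest.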", "data": [{"test": "Components of the Cytosolic LPS Sensing Pathway: Gene Identification via Genome-wide siRNA Screen;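 note: robust z of the log signal after scaling to non-targeting control siRNA wells of the plate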", "details": "RAW264.7 macrophages, IL-1a HTRF, actives lie on both sides, screened at 100 nM (by protocol), cells primed 5 h with Pam3CSK4 first", "method_in_brief": "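Read-out: IL-1a HTRF on supernatant, divided by plate negative-control median ×100, log-transformed and converted to robust z-score. Cells were RAW264.7 given 100 nM siRNA, Pam3CSK4-primed 5 hours, then LipidA-transfected 24 hour.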", "values": [{"sequence": "GGCUCAUGGUUAUUGUAAUTT against Olfr1198", "z-score": -0.385}, {"sequence": "GGUCAUGUUUCUCUCCCAATT against Veph1", "z-score": "-2.11 (active)"}, {"sequence": "GAGUGUUUCAGAUUCUUCATT against Klra8", "z-score": 0.329}, {"sequence": "GGACAUGUCCGAAUACUACTT against Pdss1", "z-score": "2.34 (active)"}, {"sequence": "GGGUGAAAGCUGACUUUAATT against Rnh1", "z-score": -1.57}, {"sequence": "GCCAAAUACUUUUUUACCCTT against Slc38a2", "z-score": 0.682}, {"sequence": "GGCGUGUCUGUAAAAUCUUTT against Exo5", "z-score": 0.656}, {"sequence": "GCAGAUGACUAUCGGAAGUTT against Usp53", "z-score": "2.19 (active)"}, {"sequence": "GCUGCUCAAACAUAAUGAATT against Osbpl2", "z-score": -0.419}, {"sequence": "GGCGGAAAUCAAAGGAGGATT against Dnmt1", "z-score": 0.791}, {"sequence": "GGCAGAAGCCGUUAGAGAUTT against Cep295nl", "z-score": 0.35}, {"sequence": "CCUCAUCCUUAGUUGUUUUTT against Ift88", "z-score": -0.15}, {"sequence": "GCUAUUAAAAUAUGGGAAGTT against Olfr1314", "z-score": 1.28}, {"sequence": "CGGAUUAGUAUAAAUGUAGTT against Prss16", "z-score": -0.109}, {"sequence": "CGCUGCAUUAAAGACUAAATT against Kcnj10", "z-score": 0.414}, {"sequence": "GGUGAGAUUACUGAAAGAATT against Plod2", "z-score": -0.0899}, {"sequence": "GGAUUUAGCCAUGGAUUUCTT against Zfp473", "z-score": -1.17}, {"sequence": "GCCUGAGUUAUGUUUAAAGTT against Pgam5", "z-score": 0.00362}, {"sequence": "GGAGUUUCUACGUGUAUGCTT against Tpra1", "z-score": -0.161}, {"sequence": "GGUCUCCACUGAGGACUGUTT against Ndufa2", "z-score": 0.284}, {"sequence": "CGCUCUAGGAAAACAAUGUTT against Klb", "z-score": -0.614}, {"sequence": "GGUGUUCAGACUACCCUCUTT against Serpina3m", "z-score": -1.16}, {"sequence": "CCUUGUUCAAAAAGAUGGCTT against Serpina1f", "z-score": "-2.08 (active)"}, {"sequence": "GCAAGGUGACAUCAGAAGUTT against Flot2", "z-score": -0.709}, {"sequence": "GGACAGUUCUUACUUUACATT against Drd2", "z-score": 1.18}, {"sequence": "GGACUUCUUGGACCUACUUTT against F5", "z-score": -1.55}, {"sequence": "GGAAUAUCCGUAAUAACUATT against Grin2b", "z-score": "2.82 (active)"}, {"sequence": "GGACCAGGUUUGUUUUUUATT against Stom", "z-score": 1.03}, {"sequence": "GGGUGAGAAAAUUCACGAGTT against Tubg2", "z-score": 0.536}, {"sequence": "GGAGAAAUCCCUUCACGGUTT against Mas1", "z-score": 0.449}, {"sequence": "GCGUGUAGGAAUAAUACCUTT against Psmc6", "z-score": "-2.66 (active)"}, {"sequence": "GCCUUUGCAUGGCAGUCUATT against Zfp825", "z-score": -0.716}, {"sequence": "GGCGGUUAGACAUUAUGGATT against Plac9a", "z-score": 1.25}, {"sequence": "GCAGGUUUGAUAUAAAAUCTT against Uba2", "z-score": 0.162}, {"sequence": "GGCAAUACGUAACAUGCCATT against Slc6a4", "z-score": -0.148}, {"sequence": "GGCGUAAAAUUCAAACUCATT against Cr2", "z-score": 1.02}, {"sequence": "GGUAAAUUACUCUGAUCAATT against Gpr61", "z-score": -0.593}, {"sequence": "GGAAGAGGAACAGUUAGCCTT against Zfp553", "z-score": -0.24}, {"sequence": "CCACUUUCUAGAAAUCCUATT against Tmem41a", "z-score": "-2.14 (active)"}, {"sequence": "GGCCGAAGCAUCUUCAAGATT against Wdr24", "z-score": 1.88}, {"sequence": "GCCCAAGGUGAUCAUUAUUTT against Casp1", "z-score": -0.15}, {"sequence": "CCUCUCAACCACUGACUGATT against Gpatch4", "z-score": 0.836}, {"sequence": "GGUUGGACAAAAAGAAUCUTT against Ifngr1", "z-score": 0.507}, {"sequence": "GGAGGUGGAUCAAAUGGCATT against Gnrh1", "z-score": -0.667}, {"sequence": "GGGCUGUGAGCUCUGUUCATT against Rspo1", "z-score": 0.188}, {"sequence": "GGCAAGUGCCCAAGUUUGUTT against Ifi35", "z-score": 1.08}, {"sequence": "AUGGAAUCCAGUAUAGAGCTT against Cep44", "z-score": 0.713}, {"sequence": "GGCCCACGUCCUGUACAUUTT against Tdrd1", "z-score": "3.38 (active)"}, {"sequence": "GGUGUAUGCGUCACUAGAATT against Rxra", "z-score": 0.0162}, {"sequence": "CCUAGGUGUCACCAUGAACTT against Ssx9", "z-score": "2.02 (active)"}, {"sequence": "GGAGGUAAAUGAAAAAUCUTT against Nop56", "z-score": 0.611}, {"sequence": "CCGACAGACUCACAUACUGTT against Trex1", "z-score": -0.942}, {"sequence": "GGUUCCUGGAUGGUUCCUATT against Vtcn1", "z-score": 1.45}, {"sequence": "GGUUGUCGUCAACAAGAGCTT against Krt72", "z-score": 1.96}, {"sequence": "GGCUGUGCAAGAUGUUCUATT against Gpr27", "z-score": "3.29 (active)"}, {"sequence": "GGAGGCAUACAUGACAAAATT against Cop1", "z-score": 0.953}, {"sequence": "GGAGAUAACAGAUCUGUUUTT against Fam114a2", "z-score": -0.843}, {"sequence": "GCCUCUACUUUACCAAGUUTT against Olfr883", "z-score": 0.523}, {"sequence": "GGAAACUGAGCUUAAGAUUTT against Cald1", "z-score": 1.2}, {"sequence": "GCAAGCAUGCUCAUAAAGATT against Cast", "z-score": -0.142}, {"sequence": "GGAGAUUCAGAAGAUCCUCTT against Isoc2b", "z-score": "2.49 (active)"}, {"sequence": "GGCAGAGUGCUGACUUCAUTT against Coq8a", "z-score": "3.86 (active)"}, {"sequence": "GGGAGAUGUCUUACACAUGTT against Fkbp2", "z-score": 1.12}, {"sequence": "GGAGCAGAAGUCAAUCAGGTT against Myo1b", "z-score": 0.419}, {"sequence": "GGAGCUGUCAUUUAAGAAATT against Sorbs2", "z-score": "2.42 (active)"}, {"sequence": "GCCAUGAUGACUAACCUUATT against Dbpht2", "z-score": -1.27}, {"sequence": "CCAUGAGUAUCAAGUCAAUTT against Septin9", "z-score": 1.14}, {"sequence": "CCAGAAUGUAAAACAACCGTT against Zfp365", "z-score": 0.588}, {"sequence": "GGAGUUCAUUGAUCAUUCUTT against Ndufb5", "z-score": "2.21 (active)"}]}]}
